# Experimental data from the supplement of paper PMC11417369.
# ± gives the standard deviation of the averaged measurements. The full ranking holds about 25,000 sequences; the median of “ln(normalized median fluorescence intensity)” is about 7.9, and the highest 2% start at about 11. The entries come from a sample that favours the highest values as a whole.
# Test system: PfAP2-I AP2 domain 3 (GST-tagged)
# Test: gcPBM binding intensity (ln(normalized median fluorescence intensity)); higher = stronger DNA binding
# Procedure, shortened: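 In this array assay, P. falciparum DNA-binding domains with a GST tag, expressed in E. coli, were applied for 1 h to primer-extended double-stranded 36-bp intergenic genomic probes and negative controls on an Agilent 4 × 180k array. Bound protein was visualised with Alexa488 anti-GST antibody at 488 nm. Binding intensity is the highest Masliner-normalised natural-log median intensity across replicate spots of either probe orientation.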
row,Sequence,gcPBM binding intensity (ln)
1,ATATATTGCACTTTTTGTACATAATGAAAAATTTTT [XGTACX_site8223],11.5 ± 1
2,ATGCACTCATTGTGCACACGCATATTACGAAAAGAA [CACACA_site2638],10.6 ± 0.18
3,ATAAAATATCAATACCGTACACAAGCAGGTAAAATA [XGTACX_site3719],7.82 ± 0.8
4,CAATGCAAGGCTTAAAAAAATGGGCATATTATATAT [GTGCAC_negctrl_site304],7.79 ± 0.83
5,TTTATATATTTTGTCGTGCACATTTGGAAAATTACA [GTGCAC_site9776],10.8 ± 0.16
6,TTAAAATGAAGAAGTGCACACATATATATATTTATA [CACACA_site8063],9.67 ± 0.18
7,AATAATAATATATGTAGTACACATTTCCATTATGTT [XGTACX_site3708],7.75 ± 0.27
8,AATATATATTTATATTGTACATATATATATATTTCT [XGTACX_site2603],7.55 ± 0.34
9,ATATTTTGTTTTATAGTGCACATGGGCATATATTAA [GTGCAC_site9435],11 ± 0.32
10,TAAATTTAGAAACACACACACATATATATATATATA [CACACA_site847],9.36 ± 0.38
11,TATAAAAATATTTCTACACACATTAATATATATATA [CACACA_site1150],8.97 ± 0.042
12,GTGGTATAAATTTTATGTACTTAATAACTCATTAAT [XGTACX_site5555],7.79 ± 0.28
13,TGAAAAAAAAAAAAAAAAAAAAGAAAAAAAAAAAAA [CACACA_negctrl_site709],7.82 ± 1.2
14,TATTGGATCACACAAAAATGTATAAATAAATAGAAA [TGCATGCA_negctrl_site490],7.7 ± 0.61
15,TTTTTTATTGTGATACGTATATTATTTTATGATAAA [CACACA_negctrl_site1591],8.04 ± 0.6
16,GTCAAATTTTTGTGCACACATATATAGTTATTATTA [CACACA_site2241],11.2 ± 0.23
17,ATATTGTTATATGTTTGTACATATTTTTTATATTTT [XGTACX_site6834],7.7 ± 0.64
18,CTATGCATTTATAGTGCATGTAAAATATAAGATAAT [TGCATGCA_site71],9.86 ± 0.085
19,ATTATGTATACATAAACACACATATATATAAAAAAA [CACACA_site262],7.92 ± 0.64
20,TGAAATAAATAATGCACACTCTACAGATATACGTAT [CACACA_site5270],11.1 ± 0.66
21,TTTATATTATTATATCTTATTAATTATTTATCATTT [TGCATGCA_negctrl_site73],7.28 ± 0.58
22,TTTTTTTTTTTTTTTTGTACTTATAAAATAACATGT [XGTACX_site134],8.13 ± 0.82
23,ATTCAAAAGGTTTAATGTACGTGATGTTTCACAAAT [XGTACX_site784],7.74 ± 0.5
24,TATGTTGTTTATTTAGTGCATATTTAAATATTATAA [GTGCAC_site9601],10.16 ± 0.078
25,TTTTTTTTTTTTAATGCACACAATATATAATATGTA [CACACA_site3694],11.2 ± 0.4
